Tests used:
Assay in all cases: PBM binding z-score (relative to random genomic background probes); higher = stronger binding; sequences stand for … in GC…GCGATTGACAGCGTAGAATGAAGG
[1] = test system: PPARg:RXRa DBDmut IVT, anti-RXR (DBD mutation: RXRa K156A/R161A, NR concentration 270 nM, RXRa partner concentration 90 nM)
Procedure, shortened: (§1)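 Scanned fluorescence from custom Agilent 4×180K protein-binding microarrays was regression-normalized. Binding z-scores use random background probes as reference. Ligand-free nuclear receptor dimers were incubated on the arrays for 1 h and detected with antibodies against each partner (one per run).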

[2] = test system: PPARg:RXRa IVT, anti-PPARg (NR concentration 270 nM, RXRa partner concentration 90 nM)
Procedure, shortened: as §1

[3] = test system: PPARg DBDmut:RXRa IVT, anti-PPARg (DBD mutation: PPARg1 K132A/R137A, NR concentration 270 nM, RXRa partner concentration 90 nM)
Procedure, shortened: as §1

[4] = test system: PPARg DBDmut IVT, anti-PPARg (DBD mutation: PPARg1 K132A/R137A, NR concentration 270 nM)
Procedure, shortened: as §1

[5] = test system: PPARg homodimer (NR concentration 180 nM)
Procedure, shortened: as §1

[6] = test system: PXR:RXRa (NR concentration 270 nM, RXRa partner concentration 90 nM)
Procedure, shortened: as §1

[7] = test system: PXR homodimer (NR concentration 270 nM)
Procedure, shortened: as §1

[8] = test system: RARa:RXR (NR concentration 270 nM, RXRa partner concentration 90 nM)
Procedure, shortened: as §1

[9] = test system: RARa homodimer (NR concentration 270 nM)
Procedure, shortened: as §1

[10] = test system: RARb:RXRa (NR concentration 270 nM, RXRa partner concentration 90 nM)
Procedure, shortened: as §1

[11] = test system: RARb homodimer (NR concentration 270 nM)
Procedure, shortened: as §1

[12] = test system: RARg:RXRa (NR concentration 270 nM, RXRa partner concentration 90 nM)
Procedure, shortened: as §1

[13] = test system: RARg homodimer (NR concentration 270 nM)
Procedure, shortened: as §1

[14] = test system: RXRa DBDmut IVT, anti-RXR (DBD mutation: RXRa K156A/R161A, NR concentration 90 nM)
Procedure, shortened: as §1

[15] = test system: RXRa homodimer (NR concentration 180 nM)
Procedure, shortened: as §1

[16] = test system: THRa:RXRa (NR concentration 90 nM, RXRa partner concentration 90 nM)
Procedure, shortened: as §1

[17] = test system: THRa homodimer (NR concentration 90 nM)
Procedure, shortened: as §1

[18] = test system: VDR homodimer (NR concentration 270 nM)
Procedure, shortened: as §1

| Sequence | PBM binding z-score [1] | PBM binding z-score [2] | PBM binding z-score [3] | PBM binding z-score [4] | PBM binding z-score [5] | PBM binding z-score [6] | PBM binding z-score [7] | PBM binding z-score [8] | PBM binding z-score [9] | PBM binding z-score [10] | PBM binding z-score [11] | PBM binding z-score [12] | PBM binding z-score [13] | PBM binding z-score [14] | PBM binding z-score [15] | PBM binding z-score [16] | PBM binding z-score [17] | PBM binding z-score [18] |
| --- | --- | --- | --- | --- | --- | --- | --- | --- | --- | --- | --- | --- | --- | --- | --- | --- | --- | --- |
| CCTGCTAGGTCATGGTTAGCTAATCTACAGTATG | 4.51 | 3.71 | 1.31 | 0.491 | 3.42 | 1.38 | -0.137 | 2.44 | -0.015 | 3.65 | 2.79 | 4.02 | 4.34 | 1.43 | 2.52 | 2.99 | 1.03 | -0.043 |
| TCTAGTTGGTCAAAGGTCACACAGTCGAAATGCG | 3.56 | 5.99 | 1.3 | 1.88 | 4.79 | 6.01 | 1.76 | 7.79 | 3.16 | 5.05 | 5.27 | 7.05 | 6.38 | 1.73 | 8.22 | 4.12 | 2.06 | 2.98 |
| CCTGCTAGGTCAATGGTAAGCTAAAGCAGCTCGC | 4.33 | 3.43 | -1.49 | -0.489 | 1.05 | 0.564 | -0.596 | 1.5 | -0.463 | 3.79 | 2.43 | 3.52 | 3.82 | 1.66 | 1.96 | 2.03 | 0.52 | -0.274 |
| TGTCAAAGTTCAAAGGTAAGGTAAGTATCCACAC | 0.662 | 4.2 | 2.56 | 2.04 | 6.17 | 5.8 | 5.17 | 6.32 | 2.15 | 5.2 | 3.83 | 6.22 | 6.55 | 4.48 | 7.16 | 3.5 | 0.924 | 4.14 |
| ATATGTAGGTTACATCCGGGTCAATCAGGCTATG | 6.83 | 7.41 | 2.24 | 2 | 1.63 | 2.93 | 0.984 | 3.51 | 0.955 | 2.32 | 3.12 | 3.95 | 2.2 | 0.665 | 3.37 | 3.8 | 2.33 | 1.72 |
| ATATGTAGGTTAAGGGTCATTTAGGTTGGTTCGC | 7.27 | 7.94 | 3.6 | 3.31 | 3.63 | 5.37 | 2.03 | 5.61 | 2.42 | 3.61 | 4.09 | 4.79 | 3.29 | 2.35 | 6.16 | 3.72 | 1.76 | 3.97 |
| TGAATGAGGCTATAAGATCAGGGAACGTTGCAAA | -0.531 | -0.142 | 0.314 | 0.0126 | -0.853 | -0.467 | -0.512 | -0.215 | -0.382 | -0.0944 | -0.742 | -0.102 | 0.256 | -1.09 | -0.0491 | -0.134 | -0.324 | -0.554 |
| GCTACTGGGGCATCAGCAGGTTACCATAACTTAA | 5.96 | 5.52 | 0.447 | 0.741 | 0.599 | 0.0663 | -0.537 | 0.497 | -0.28 | 0.962 | 0.946 | 0.791 | 0.586 | 0.403 | 0.169 | 1.09 | 0.00611 | -0.67 |
| TCTACTAGGTCAACGATGGTCAGCTAATCTGCTA | 7.66 | 7.96 | 1.25 | 1.79 | 1.93 | 1.93 | 0.246 | 2.54 | 1.28 | 4.23 | 3.59 | 4.28 | 5.16 | 1.89 | 3.07 | 3.2 | 1.37 | 0.629 |
| CCGAGCAGGTTATGGGGCATTCAGGCAACGGTGA | 0.393 | 1.05 | -0.884 | -0.839 | 0.261 | -0.112 | -0.362 | 0.225 | -0.391 | 1.04 | 1.03 | 0.387 | 0.573 | -0.126 | 0.679 | 0.573 | 0.0585 | -0.392 |
| TCTAGATGGTCACGGAGGTCACACACGACGGGTA | 2.1 | 3.58 | 1.44 | 1.08 | 4.17 | 4.87 | 2.07 | 5.06 | 1.56 | 3.9 | 4.54 | 4.93 | 4.89 | 0.905 | 5.34 | 3.85 | 2.6 | 3.63 |
| TCGGGTAGGTTAGGGGCATTCAGAATGGCGTCGA | 1.55 | 1.36 | 0.266 | 0.468 | 1.38 | 1.67 | 1.27 | 1.32 | 0.423 | 1.74 | 1.88 | 1.07 | 1 | 0.943 | 1.02 | 2.44 | 1.61 | 1.79 |
| ACTAGCAGGCCATGGGTCACTCAAGATTAGTCCG | 0.912 | 2.7 | -0.371 | -0.346 | 0.473 | 0.85 | -0.43 | 1.56 | -0.392 | 1.94 | 2.1 | 1.88 | 2.07 | -0.507 | 1.75 | 1.42 | -0.31 | -0.0856 |
| ATATGTAGGTTATCGGGTCATTGAGTTTGCGCAT | 7.71 | 7.5 | 3.11 | 1.9 | 2.89 | 4.55 | 10.5 | 3.82 | 1.41 | 2.86 | 3.16 | 3.43 | 2.61 | 1.94 | 3.51 | 3.42 | 2.76 | 5.54 |
| CAAACTAGATCACGAAAGGTCAAAGTCGAATGAC | 3.85 | 4.1 | 1.64 | 2.11 | 4.54 | 5.85 | 2.42 | 6.41 | 2.84 | 4.5 | 4.84 | 5.87 | 5.31 | 1.47 | 6.64 | 3.96 | 1.07 | 2.71 |

— the supplement of paper PMC6555819
